Source: PubChem BioAssay AID1159580 (chemical genetic matrix, 2015)
Values joined by “and” are separate entries in the source; they are usually repeats but may differ in a detail not shown here. Equal values may be shown once. Out of some 5,500 compounds screened, about 2,000 (36%) were called active. Inconclusive results (about 18%) are left out. No stated cut-off is given here; in the data, active means normalized growth mostly below about 0.91 (no sharp cut-off); inconclusive means no clear call, values can overlap the other calls; inactive means mostly above about 0.92. The list shows a part of the results.

Assay: chemical genetic growth profiling, strain panel (AID 1159580);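 further: tested at 20 µM; growth read once vehicle control cultures reached saturation at 30 °C; 1 = growth at the plate median or of vehicle wells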
Details: S. cerevisiae deletion strains, growth OD

Measured: normalized growth

COc1ccc2c(c1)OCc1c-2oc2cc(OC)ccc12
active: locus YAL021C, strain ccr4, stronger effect = lower value 0.901 | locus YAL026C, strain drs2, stronger effect = lower value 0.764 | locus YAL030W, strain snc1, stronger effect = lower value 0.919 | locus YBL061C, strain skt5, stronger effect = lower value 0.864 | locus YBR009C, strain hhf1, stronger effect = lower value 0.737 | locus YBR023C, strain chs3, stronger effect = lower value 0.862 | locus YBR231C, strain swc5, stronger effect = lower value 0.909 | locus YBR279W, strain paf1, stronger effect = lower value 0.894 | locus YCL011C, strain gbp2, stronger effect = lower value 0.792 | locus YCL016C, strain dcc1, stronger effect = lower value 0.858 | locus YDR137W, strain rgp1, stronger effect = lower value 0.415 | locus YDR159W, strain sac3, stronger effect = lower value 0.724 | locus YDR297W, strain sur2, stronger effect = lower value 0.894 | locus YDR335W, strain msn5, stronger effect = lower value 0.857 | locus YDR392W, strain spt3, stronger effect = lower value 0.162 | locus YEL003W, strain gim4, stronger effect = lower value 0.806 | locus YEL061C, strain CIN8 (second series), stronger effect = lower value 0.777 | locus YEL061C, strain CIN8, stronger effect = lower value 0.666 | locus YER015W, strain faa2, stronger effect = lower value 0.9 | locus YER016W, strain bim1, stronger effect = lower value 0.87 | locus YER111C, strain swi4, stronger effect = lower value 0.84 | locus YER155C, strain BEM2 (second series), stronger effect = lower value 0.505 | locus YGL173C, strain kem1, stronger effect = lower value 0.851 | locus YGL240W, strain doc1, stronger effect = lower value 0.756 | locus YGL248W, strain PDE1, stronger effect = lower value 0.84 | locus YGL253W, strain hxk2, stronger effect = lower value 0.866 | locus YHR027C, strain rpn1, stronger effect = lower value 0.916 | locus YHR129C, strain ARP1, stronger effect = lower value 0.779 | locus YHR142W, strain chs7, stronger effect = lower value 0.659 | locus YIL066C, strain RNR3, stronger effect = lower value 0.745 | locus YJL095W, strain BCK1 (second series), stronger effect = lower value 0.761 | locus YJL129C, strain trk1, stronger effect = lower value 0.839 | locus YJL164C, strain tpk1, stronger effect = lower value 0.79 | locus YJL166W, strain qcr8, stronger effect = lower value 0.779
inactive: locus YBR021W, strain FUR4, stronger effect = lower value 0.946 | locus YBR171W, strain sec66, stronger effect = lower value 0.973 | locus YBR229C, strain ROT2, stronger effect = lower value 0.997 | locus YCL029C, strain bik1, stronger effect = lower value 1 | locus YCL069W, strain vba3, stronger effect = lower value 0.945 | locus YCR088W, strain abp1, stronger effect = lower value 0.945 | locus YDL005C, strain med2, stronger effect = lower value 1.02 | locus YDL035C, strain GPR1, stronger effect = lower value 0.955 | locus YDL040C, strain nat1, stronger effect = lower value 0.988 | locus YDL101C, strain DUN1, stronger effect = lower value 0.915 | locus YDL134C, strain PPH21, stronger effect = lower value 0.908 | locus YDL185W, strain tfp1, stronger effect = lower value 1.05 | locus YDL192W, strain arf1, stronger effect = lower value 1.01 | locus YDR001C, strain nth1, stronger effect = lower value 0.989 | locus YDR069C, strain doa4, stronger effect = lower value 0.959 | locus YDR101C, strain arx1, stronger effect = lower value 0.997 | locus YDR150W, strain NUM1, stronger effect = lower value 0.991 | locus YDR162C, strain NBP2, stronger effect = lower value 0.872 | locus YDR195W, strain ref2 1.08 | locus YDR318W, strain mcm21, stronger effect = lower value 0.988 | locus YDR334W, strain swr1, stronger effect = lower value 1.01 | locus YDR388W, stronger effect = lower value 1 | locus YDR502C, strain sam2, stronger effect = lower value 0.985 | locus YEL037C, strain rad23, stronger effect = lower value 0.986 | locus YER110C, stronger effect = lower value 0.995 | locus YER155C, strain BEM2, stronger effect = lower value 0.941 | locus YFR010W, strain ubp6, stronger effect = lower value 0.942 | locus YGL078C, strain dbp3, stronger effect = lower value 1.03 | locus YGL086W, strain mad1, stronger effect = lower value 0.947 | locus YGL167C, strain pmr1, stronger effect = lower value 0.977 | locus YGL227W, strain vid30, stronger effect = lower value 0.935 | locus YGR078C, strain PAC10, stronger effect = lower value 0.943 | locus YGR135W, strain pre9, stronger effect = lower value 1.01 | locus YGR252W, strain gcn5, stronger effect = lower value 0.967 | locus YHR013C, strain ard1, stronger effect = lower value 0.975 | locus YHR030C, strain SLT2, stronger effect = lower value 0.966 | locus YHR079C, strain IRE1 (second series), stronger effect = lower value 1 | locus YHR079C, strain IRE1, stronger effect = lower value 0.951 | locus YHR094C, strain hxt1, stronger effect = lower value 1.02 | locus YHR200W, strain rpn10, stronger effect = lower value 1.01 | locus YIL073C, strain SPO22, stronger effect = lower value 1.18 | locus YIL125W, strain kgd1, stronger effect = lower value 0.996 | locus YIR030C, strain dcg1, stronger effect = lower value 1 | locus YJL092W, strain hpr5, stronger effect = lower value 0.943 | locus YJL115W, strain asf1, stronger effect = lower value 0.995 | locus YJL134W, strain LCB3, stronger effect = lower value 1.01 | locus YJL154C, strain vps35, stronger effect = lower value 1 | locus YJL168C, strain set2, stronger effect = lower value 1.01 | locus YJR043C, strain POL32, stronger effect = lower value 0.953 | locus YJR066W, strain TOR1, stronger effect = lower value 0.876
0.542 (active) and 0.952 (inactive): locus YJL095W, strain BCK1, stronger effect = lower value
